Screening results (PubChem BioAssay)
ST2 IL33 inh = inhibitors of human ST2 (IL1RL1) binding to IL-33, primary screen, biochemical, AlphaLISA; hit rate 2.3% among 78,000; AlphaLISA ST2-Fc/biotin-IL-33 interaction, 1 h; inhibition, % for hits at 17 µM; AID 1259354, 2018; Interleukin-1 receptor-like 1 (Homo sapiens), Q01638; in the data active means inhibition above about 30%
Target sequence (Q01638 whole entry, looked up): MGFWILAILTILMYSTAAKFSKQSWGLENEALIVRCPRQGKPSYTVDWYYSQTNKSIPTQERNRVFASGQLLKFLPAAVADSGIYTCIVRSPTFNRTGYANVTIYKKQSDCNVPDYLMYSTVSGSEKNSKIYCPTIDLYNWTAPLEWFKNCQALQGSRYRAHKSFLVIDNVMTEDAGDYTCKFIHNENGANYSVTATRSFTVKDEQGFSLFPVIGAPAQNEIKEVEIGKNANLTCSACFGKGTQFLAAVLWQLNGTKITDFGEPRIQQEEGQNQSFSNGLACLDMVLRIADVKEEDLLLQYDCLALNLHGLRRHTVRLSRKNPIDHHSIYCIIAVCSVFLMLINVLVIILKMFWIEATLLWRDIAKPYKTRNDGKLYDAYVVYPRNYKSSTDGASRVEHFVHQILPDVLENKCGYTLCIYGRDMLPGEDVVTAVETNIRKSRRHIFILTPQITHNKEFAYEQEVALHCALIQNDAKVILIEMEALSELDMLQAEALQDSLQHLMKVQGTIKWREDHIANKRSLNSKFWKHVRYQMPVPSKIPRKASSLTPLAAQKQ
Active calls of the source: *; ! = not confirmed by another sample. Only a selection was taken, and hits are over-represented in it overall.

How did COc1ccc(/C=c2\sc3n(c2=O)CN(c2ccc4c(c2)OCO4)CN=3)cc1 do in these assays?
ST2 IL33 inh: 31%*

Results for O=C1NN(c2cc(Cl)cc(Cl)c2)C(=O)/C1=C\c1cccn1-c1ccc([N+](=O)[O-])cc1 ?
ST2 IL33 inh: inactive

How did NC1=NC(=O)/C(=C\c2ccc(-c3ccc(Cl)c([N+](=O)[O-])c3)o2)S1 do in these assays?
ST2 IL33 inh: 40%*

Results for Cc1c(C(c2ccco2)c2c(C)n(C)n(-c3ccccc3)c2=O)c(=O)n(-c2ccccc2)n1C ?
ST2 IL33 inh: inactive

How did CCOC(=O)c1sc(=Nc2ccccc2)n(-c2ccccc2)c1C do in these assays?
ST2 IL33 inh: inactive

How did O=C(CS(=O)(=O)c1cn(Cc2ccc(F)cc2)c2ccccc12)NC1CCCCC1 do in these assays?
ST2 IL33 inh: inactive

Results for COC(=O)C1=C(C)Nc2nc(SC)[nH]c(=O)c2C1c1ccccc1 (configuration not stated) ?
ST2 IL33 inh: inactive

Results for CC(=O)Nc1sc2c(c1C#N)CCCC2 ?
ST2 IL33 inh: inactive

Results for O=C(Cn1c(=O)c2sccc2n(Cc2ccc(Cl)cc2)c1=O)NCc1ccco1 ?
ST2 IL33 inh: inactive

Results for CC(C)[C@@H](C)n1c(CCc2ccccc2)n[nH]c1=O ?
ST2 IL33 inh: inactive

Results for COC(=O)c1c[nH]n2c(=O)c(Cc3ccc(C)cc3)c(C)nc12 ?
ST2 IL33 inh: inactive

What do the screens show for `Cc1ccc(CNC(=O)c2cc(-c3ccc(Cl)s3)nc3ccccc23)o1`?
ST2 IL33 inh: inactive

Results for N#C/C(=C/c1cn(Cc2ccc(Cl)cc2Cl)c2ccccc12)C(=O)NCC1CCCO1 (configuration not stated) ?
ST2 IL33 inh: 32%*

How did COCCCNC(=O)C1c2cc(OC)c(OC)cc2C(=O)N(C)C1c1ccc(OC)cc1 (configuration not stated) do in these assays?
ST2 IL33 inh: inactive

What do the screens show for `CCCNC(=O)c1sc2c(Cl)c(OC)ccc2c1Cl`?
ST2 IL33 inh: 53%*

What do the screens show for `O=C(CN1C(=O)S/C(=C\c2ccccc2)C1=O)Nc1nccs1`?
ST2 IL33 inh: inactive

What do the screens show for `N#CC1=C(N)Oc2n[nH]c(C(F)(F)F)c2C1c1cccs1` (configuration not stated)?
ST2 IL33 inh: inactive

Results for C=CCSc1nnc2c(n1)OC(CC)N(C(C)=O)c1ccccc1-2 (configuration not stated) ?
ST2 IL33 inh: inactive

How did Oc1ccc(-c2csc(Nc3ncccn3)n2)cc1O do in these assays?
ST2 IL33 inh: 44%*

What do the screens show for `COc1ccc(C2(C(=O)N3CCCC(O)(CO)C3)CC2)cc1` (configuration not stated)?
ST2 IL33 inh: inactive

What do the screens show for `O=C(CN1C(=O)c2ccccc2C1=O)NC1c2ccccc2-c2ccccc21`?
ST2 IL33 inh: inactive

How did Cc1ccc(-c2ccc(/C=C3/C(=O)NN(c4ccc(F)cc4)C3=O)o2)c([N+](=O)[O-])c1C do in these assays?
ST2 IL33 inh: 42%*

What do the screens show for `O=C(Nc1ccc([N+](=O)[O-])cc1)C12CC3CC(CC(C3)C1)C2`?
ST2 IL33 inh: inactive

What do the screens show for `COc1ccc(OC)c(S(=O)(=O)Nc2cc(C)ccc2OC)c1`?
ST2 IL33 inh: inactive

What do the screens show for `COc1ccccc1NS(=O)(=O)c1cc(S(=O)(=O)Nc2ccccc2OC)c(C)cc1C`?
ST2 IL33 inh: inactive

How did CCn1c(C2CCN(C(=O)COCC(F)(F)C(F)F)CC2)n[nH]c1=O do in these assays?
ST2 IL33 inh: inactive

How did O=C(Cc1c(C(=O)O)[nH]c2ccc(Cl)cc12)NC1CCCC1 do in these assays?
ST2 IL33 inh: inactive

What do the screens show for `CCN(CCCNC(=O)c1cc2cc3ccc(Cl)cc3nc2o1)c1ccccc1`?
ST2 IL33 inh: 34%*!

Results for COc1ccc(CN[C@H]2[C@H](O)[C@@H](N(C)CCN(C)C)[C@@H]3OC[C@H]2O3)cc1 ?
ST2 IL33 inh: inactive

How did CCc1nc(C)sc1C(=O)N1C[C@@H]2C3CCC(CC3)[C@@H]2C1 do in these assays?
ST2 IL33 inh: inactive

Results for O=[N+]([O-])c1ccc(-c2nc(NCc3cccnc3)c3ccccc3n2)cc1 ?
ST2 IL33 inh: 96%*!

How did COC[C@H]1CCCN1C(=O)CC[C@H]1CNC(=O)[C@@H]2[C@@H](CCN2Cc2ccc(OC)cc2)N1C do in these assays?
ST2 IL33 inh: inactive

Results for CC(=O)Nc1ccc(C(=O)Nc2cccc(Cl)c2C)cc1 ?
ST2 IL33 inh: inactive

How did CCOc1ccc(C(=O)Nc2ccc(Nc3nc(C)cc(Nc4ccc(OC)cc4)n3)cc2)cc1 do in these assays?
ST2 IL33 inh: 30%*

What do the screens show for `CCN1CCN(C(c2ccc(C)cc2)c2sc3nc(C)nn3c2O)CC1` (configuration not stated)?
ST2 IL33 inh: inactive

How did CCOc1ccc(S(=O)(=O)NCCO)cc1 do in these assays?
ST2 IL33 inh: inactive

What do the screens show for `CCC(c1ccccc1)c1nc(-c2ccncc2)no1` (configuration not stated)?
ST2 IL33 inh: inactive

What do the screens show for `O=[N+]([O-])c1ccc(-n2ccc3ccccc32)cc1`?
ST2 IL33 inh: 32%*

What do the screens show for `Cc1noc([C@@H]2C[C@H](NC(=O)c3ccc(F)cc3)CN2C)n1`?
ST2 IL33 inh: 40%*

What do the screens show for `CN1CCN(c2nc3c(c(=O)n(C)c(=O)n3C)n2Cc2ccc(Cl)c(Cl)c2)CC1`?
ST2 IL33 inh: inactive
